The values that follow come from PubChem BioAssay (EPA / NIEHS).

Experiment [1] in a line: ATG_CRE_CIS: Attagene CIS-FACTORIAL HepG2 Assay for human cAMP Responsive Element (CRE) binding protein 3 (AID 2282926). The note with it: HepG2 CRE cis-reporter, Attagene multiplexed mRNA; actives raise or lower the signal. The method, boiled down:
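Capillary electrophoresis of 6-FAM-labelled, HpaI-digested PCR products quantified reporter transcripts. These came from HepG2 transiently transfected with cis-element reporters and exposed to test chemicals for 24 hours, with DMSO defining baseline activity.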

The target in experiment [2] is CCAAT/enhancer-binding protein beta (Homo sapiens) (UniProt P17676). The experiment can be described thus: ATG_C_EBP_CIS: Attagene CIS-FACTORIAL HepG2 Assay for human CCAAT/Enhancer Binding Protein (C/EBP) beta (AID 2282927). The note with it: HepG2 Attagene cis-factorial transcription factor reporter; actives raise or lower the signal. An outline of the steps:
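Following a 24 h incubation with test chemical, transfected HepG2 cells yielded RNA whose reporter transcripts were quantified by RT-PCR and fluorescent capillary electrophoresis, with DMSO serving as baseline for bidirectional fitting.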

Experiment [3] is described as follows: ATG_CMV_CIS: Attagene CIS-FACTORIAL HepG2 Assay for human CMV (Internal Marker) (AID 2282928).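 Further: endpoint acts as a background internal control marker rather than a target.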 The conditions noted are these: HepG2 CMV promoter reporter, transcription factor profiling; actives raise or lower the signal. The method, boiled down:
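Fluorescence intensity of RT-PCR-derived reporter fragments, resolved by capillary electrophoresis, gives the signal. HepG2 liver cells bearing transfected cis-element reporters were treated 24 h; activity in either direction was fit relative to DMSO-treated controls.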

The nature of experiment [4]: ATG_DR4_LXR_CIS: Attagene CIS-FACTORIAL HepG2 Assay for human Liver X Receptor (LXR), DR4 submotif (AID 2282929). The note with it: HepG2 Attagene DR4 cis-reporter, mRNA transcription; actives raise or lower the signal. An outline of the steps:
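Cells were transfected with multiple reporter transcription units, exposed to chemicals for 24 hours, then lysed for RNA. Reporter mRNA induction was measured by RT-PCR with capillary electrophoresis detection and fitted in both directions relative to DMSO.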

Experiment [5] is described as follows: ATG_AP_1_CIS: Attagene CIS-FACTORIAL HepG2 Assay for human Activator Protein 1 (AP-1) (AID 2282931). The note with it: HepG2 Attagene cis-factorial AP-1 reporter mRNA; actives raise or lower the signal. An outline of the steps: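 Endogenous transcription-factor activity in human HepG2 liver cells is read through a cis-promoter reporter transcript, sampled 24 h after dosing. Detection uses RT-PCR with capillary electrophoresis; values come from bidirectional fitting relative to DMSO.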

The nature of experiment [6]: ATG_AP_2_CIS: Attagene CIS-FACTORIAL HepG2 Assay for human Activator Protein 2 (AP-2) (AID 2282932). The conditions noted are these: HepG2 AP-2 cis-reporter, Attagene transcription factor profiling; actives raise or lower the signal. An outline of the steps:
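Cells (HepG2) transfected with promoter-driven reporter constructs, treated 24 h. Total RNA reverse-transcribed, reporter cDNA PCR-amplified, FAM-labelled by primer extension, digested, resolved by capillary electrophoresis. Activity fitted both directions versus DMSO.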

The nature of experiment [7]: ATG_BRE_CIS: Attagene CIS-FACTORIAL HepG2 Assay for human Bone Morphogenetic Protein (BMP) Response Element (BRE) (AID 2282933). The conditions noted are these: HepG2 BMP response element reporter, Attagene transcription factor profiling; actives raise or lower the signal. An outline of the steps: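 HepG2 cells transiently transfected with CIS reporter units (endogenous TF activity, BMP response element), dosed 24 h. Reporter mRNA quantified by RT-PCR, fluorescent labelling and capillary electrophoresis; bidirectional fit vs DMSO baseline.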

Experiment [8] concerns the target Transcription factor E2F1 (Homo sapiens) (UniProt Q01094). The experiment can be described thus: ATG_E2F_CIS: Attagene CIS-FACTORIAL HepG2 Assay for human E2F Transcription Factor 1 (AID 2282935). The conditions noted are these: HepG2 Attagene cis-reporter, E2F reporter RNA transcripts; actives raise or lower the signal. An outline of the steps: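 First, HepG2 cells were transfected with reporter transcription units. Next, they were dosed for 24 h. Then RNA was isolated, converted to cDNA, PCR-amplified, FAM-labeled, HpaI-digested and analyzed by capillary electrophoresis.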

Experiment [9] is described as follows: ATG_E_Box_CIS: Attagene CIS-FACTORIAL HepG2 Assay for human Enhancer Box (E-box) (AID 2282936). The note with it: HepG2 E-box cis-reporter transcription, actives raise or lower the signal. An outline of the steps: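 Endogenous transcription factor activity was sensed in human HepG2 liver cells through transfected cis-promoter reporter units. After 24 h of dosing, total RNA was reverse-transcribed and reporter cDNA resolved by capillary electrophoresis.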

The nature of experiment [10]: ATG_M_61_CIS: Attagene CIS-FACTORIAL HepG2 Assay for M61 Transcription Factor (Internal Marker) (AID 2282937). The note with it: HepG2 Attagene CIS-FACTORIAL M61 internal marker reporter; actives raise or lower the signal. An outline of the steps:
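Cells were transfected with reporter units under cis-regulatory promoters, treated with chemicals for 24 h, then lysed for RNA. Reporter transcripts were quantified by RT-PCR and capillary electrophoresis, and activity was fitted bidirectionally against DMSO.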

The nature of experiment [11]: ATG_EGR_CIS: Attagene CIS-FACTORIAL HepG2 Assay for human Early Growth Response 1 (EGR1) (AID 2282938). The conditions noted are these: HepG2 Attagene CIS-FACTORIAL EGR reporter mRNA; actives raise or lower the signal. An outline of the steps: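 Endogenous TF activity in HepG2 liver cells was gauged through cis-promoter reporter constructs transiently transfected. After 24 h dosing, reporter mRNA was quantified by RT-PCR and capillary electrophoresis, and curves fitted in both directions versus DMSO.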

A short description of experiment [12]: ATG_Ets_CIS: Attagene CIS-FACTORIAL HepG2 Assay for human Erythroblast Transformation Specific (ETS) (AID 2282941). The note with it: HepG2 ETS cis-reporter transcription, actives raise or lower the signal. An outline of the steps: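 Multiplexed reporter transcript profiling: HepG2, 24 h treatment, total RNA to cDNA, PCR, 6-FAM labelling, HpaI cut, capillary electrophoresis. Gain- or loss-of-signal fitted against DMSO.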

Experiment [13] is described as follows: ATG_FoxO_CIS: Attagene CIS-FACTORIAL HepG2 Assay for human Forkhead box O (FoxO) (AID 2282943). The conditions noted are these: HepG2 Attagene cis-reporter, FoxO element, mRNA; actives raise or lower the signal. The method, boiled down:
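Values reflect reporter mRNA induction or loss in HepG2 cells 24 h post-dosing, fitted bidirectionally with DMSO as negative control and baseline. Detection used RT-PCR and fluorescence capillary electrophoresis.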

Experiment [14] in a line: ATG_GATA_CIS: Attagene CIS-FACTORIAL HepG2 Assay for human GATA Binding Protein (AID 2282944). The note with it: HepG2 GATA cis-element reporter, Attagene multiplex mRNA; actives raise or lower the signal. The method, boiled down:
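HepG2 cells transiently transfected with multiplexed cis-element reporter units measure endogenous GATA activity; after 24 h compound exposure, reporter mRNA quantified by RT-PCR and capillary electrophoresis. Changes fitted in both directions vs DMSO.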

The nature of experiment [15]: ATG_GLI_CIS: Attagene CIS-FACTORIAL HepG2 Assay for human Zinc Finger Protein GLI1 (AID 2282945). The conditions noted are these: HepG2, Attagene cis-factorial reporter mRNA, GLI element; actives raise or lower the signal. The method, boiled down:
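HepG2 cells transiently transfected with cis-promoter multiplexed reporter units report endogenous transcription factor activity. After 24 h chemical exposure, reporter mRNA was quantified by RT-PCR, 6-FAM labelling, HpaI digestion and capillary electrophoresis, with bidirectional fitting against DMSO.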

A short description of experiment [16]: ATG_ISRE_CIS: Attagene CIS-FACTORIAL HepG2 Assay for human Interferon Regulatory Factor 1 (IRF1) binding to an Interferon-Stimulated Response Element (ISRE) (AID 2282948). The conditions noted are these: HepG2 ISRE cis-reporter (Attagene), mRNA transcription readout; actives raise or lower the signal. The method, boiled down: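 Signal reflects induction or loss of ISRE-linked reporter mRNA in transiently transfected HepG2 cells after a 24 h treatment, detected by fluorescent RT-PCR fragments on capillary electrophoresis and normalised to DMSO.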

Experiment [17] can be described thus: ATG_M_32_CIS: Attagene CIS-FACTORIAL HepG2 Assay for M32 Transcription Factor (Internal Marker) (AID 2282949).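 Further: background control marker of the multiplexed CIS panel rather than a real target.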 The conditions noted are these: HepG2 Attagene cis-factorial M32 reporter, mRNA; actives raise or lower the signal. The method, boiled down: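 HepG2 human liver cells transiently transfected with cis-promoter-driven multiple reporter transcription units, dosed 24 h. Reporter mRNA quantified by RT-PCR, FAM-labelled primer extension, HpaI digest and capillary electrophoresis; bidirectional fit versus DMSO baseline.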

A short description of experiment [18]: ATG_M_06_CIS: Attagene CIS-FACTORIAL HepG2 Assay for M06 Transcription Factor (Internal Marker) (AID 2282950). The note with it: HepG2 Attagene CIS-FACTORIAL M06 internal marker reporter; actives raise or lower the signal. The method, boiled down:
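Internal background marker within multiplexed cis-reporter HepG2 system. Cells transiently transfected, dosed 24 h; reporter mRNA measured by RT-PCR, HpaI digestion and capillary electrophoresis. Bidirectional fit relative to DMSO.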

Experiment [19] deals with Paired box protein Pax-6 (Homo sapiens) (UniProt P26367). The experiment can be described thus: ATG_Pax6_CIS: Attagene CIS-FACTORIAL HepG2 Assay for human Paired Box 6 (PAX6) (AID 2282956). The conditions noted are these: HepG2 CIS-FACTORIAL PAX6 reporter transcription, RNA readout; actives raise or lower the signal. The method, boiled down:
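Values derive from bidirectional curve fitting of reporter mRNA signal relative to DMSO. HepG2 cells bearing transfected cis-regulated MRTUs were exposed for 24 h; transcripts were read by RT-PCR and capillary electrophoresis.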

The nature of experiment [20]: ATG_PXRE_CIS: Attagene CIS-FACTORIAL HepG2 Assay for human Pregnane X Receptor Element (PXRE) (AID 2282957). The note with it: HepG2 Attagene CIS-FACTORIAL PXRE reporter, mRNA; actives raise or lower the signal. An outline of the steps: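 Fluorescent capillary electrophoresis of amplified reporter cDNA gave the signal, collected 24 h after dosing HepG2 cells that held transfected cis-element reporter constructs.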

The structures appear in SMILES notation. Active and inactive are the calls of the source. How the source made its calls: active means hit-call score of the fitted dose curve at least 0.9, where 1 is the maximum; inactive means score below 0.9.

Sequence of CCAAT/enhancer-binding protein beta (Homo sapiens) (P17676 whole entry, looked up): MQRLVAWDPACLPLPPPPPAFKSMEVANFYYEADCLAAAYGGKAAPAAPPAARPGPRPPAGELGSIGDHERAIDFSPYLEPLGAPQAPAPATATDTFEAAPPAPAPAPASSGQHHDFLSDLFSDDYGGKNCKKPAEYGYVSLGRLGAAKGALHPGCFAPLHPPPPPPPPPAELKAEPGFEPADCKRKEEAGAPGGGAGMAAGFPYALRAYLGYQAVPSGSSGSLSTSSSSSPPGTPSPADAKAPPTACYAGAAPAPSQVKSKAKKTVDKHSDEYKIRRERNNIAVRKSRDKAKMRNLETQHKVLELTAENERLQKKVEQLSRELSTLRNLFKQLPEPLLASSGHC
Sequence of Transcription factor E2F1 (Homo sapiens) (Q01094 whole entry, looked up): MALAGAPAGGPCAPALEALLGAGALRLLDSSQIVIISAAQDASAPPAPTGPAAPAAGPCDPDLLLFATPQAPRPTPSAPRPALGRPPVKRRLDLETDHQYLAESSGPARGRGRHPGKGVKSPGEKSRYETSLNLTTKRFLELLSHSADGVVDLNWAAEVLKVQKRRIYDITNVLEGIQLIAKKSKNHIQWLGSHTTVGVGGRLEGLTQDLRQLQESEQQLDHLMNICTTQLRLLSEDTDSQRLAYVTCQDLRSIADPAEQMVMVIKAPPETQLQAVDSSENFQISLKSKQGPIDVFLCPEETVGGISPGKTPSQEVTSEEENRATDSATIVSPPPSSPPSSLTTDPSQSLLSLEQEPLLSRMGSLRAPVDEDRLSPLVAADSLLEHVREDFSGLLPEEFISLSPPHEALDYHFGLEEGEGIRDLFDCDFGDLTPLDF
Sequence of Paired box protein Pax-6 (Homo sapiens) (P26367 whole entry, looked up): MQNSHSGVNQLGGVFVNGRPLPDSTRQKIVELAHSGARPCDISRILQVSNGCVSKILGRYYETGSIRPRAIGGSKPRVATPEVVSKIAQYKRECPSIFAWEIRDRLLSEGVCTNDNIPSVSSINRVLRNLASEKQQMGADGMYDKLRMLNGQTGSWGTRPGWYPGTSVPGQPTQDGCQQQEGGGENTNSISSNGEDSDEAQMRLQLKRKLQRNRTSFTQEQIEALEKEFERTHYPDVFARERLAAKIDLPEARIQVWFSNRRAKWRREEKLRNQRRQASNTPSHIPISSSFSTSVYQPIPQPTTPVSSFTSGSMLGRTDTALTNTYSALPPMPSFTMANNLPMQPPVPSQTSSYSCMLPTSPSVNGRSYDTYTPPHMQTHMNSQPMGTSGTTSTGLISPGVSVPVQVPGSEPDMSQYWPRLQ

As for `O=C(O)c1nc(Cl)c(Cl)c(Cl)c1Cl`, the compound was called inactive in [1], in experiment [2], in experiment [3], in [4], in [5] and in [6]. Also, the compound was classed as inactive in experiment [7], in experiment [8], in [9], in experiment [10], in experiment [11] and in experiment [12]. The outcome in experiment [13], in experiment [14], in [15], in experiment [16], in [17] and in [18] was inactive. The compound was called inactive in [19]. The AC50 in experiment [20] was 73 µM (active).

Regarding `CNC[C@H](O)[C@@H](O)[C@H](O)[C@H](O)CO`, the compound was classed as inactive in [1], in [2], in experiment [3], in experiment [4], in experiment [5] and in experiment [6]. The call in [7], in [8], in [9], in experiment [10], in experiment [11] and in experiment [12] was inactive. The result in experiment [13], in experiment [14], in [15], in [16], in experiment [17] and in [18] was inactive. Also, the compound was classed as inactive in [19]. For the same compound, in experiment [20], the half-maximal activity concentration (AC50) was 26 µM (active).

Take `CCCCCCC1CCC(=O)O1` (stereo not given): the call in [1], in experiment [2], in experiment [3], in experiment [4], in experiment [5] and in experiment [6] was inactive. In addition, the result in experiment [7], in experiment [8], in experiment [9], in [10], in experiment [11] and in experiment [12] was inactive. The compound was called inactive in experiment [13], in experiment [14], in [15], in [16], in experiment [17] and in experiment [18]. Besides, the result in experiment [19] and in experiment [20] was inactive.
